FLuc modulator = qHTS profiling assay for firefly luciferase inhibitor/activator using purifed enzyme and Km concentrations of substrates (counterscreen for miR-21 project); Luciferin 4-monooxygenase (Photinus pyralis), P08659; purified FLuc, Km substrates, luminescence inhibition; Potency, µM (titrated, usually from 57.5 µM), for inactives: top-dose activity change, negative = inhibition, most hits filed as inhibitors; 360,000 compounds, 6.9% hits; AID 588342, 2011;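 note: plate controls were vehicle for no effect and reference inhibitor for full effect; nearly all actives have a fitted effect of over 55% in size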
Target sequence (P08659 whole entry, looked up): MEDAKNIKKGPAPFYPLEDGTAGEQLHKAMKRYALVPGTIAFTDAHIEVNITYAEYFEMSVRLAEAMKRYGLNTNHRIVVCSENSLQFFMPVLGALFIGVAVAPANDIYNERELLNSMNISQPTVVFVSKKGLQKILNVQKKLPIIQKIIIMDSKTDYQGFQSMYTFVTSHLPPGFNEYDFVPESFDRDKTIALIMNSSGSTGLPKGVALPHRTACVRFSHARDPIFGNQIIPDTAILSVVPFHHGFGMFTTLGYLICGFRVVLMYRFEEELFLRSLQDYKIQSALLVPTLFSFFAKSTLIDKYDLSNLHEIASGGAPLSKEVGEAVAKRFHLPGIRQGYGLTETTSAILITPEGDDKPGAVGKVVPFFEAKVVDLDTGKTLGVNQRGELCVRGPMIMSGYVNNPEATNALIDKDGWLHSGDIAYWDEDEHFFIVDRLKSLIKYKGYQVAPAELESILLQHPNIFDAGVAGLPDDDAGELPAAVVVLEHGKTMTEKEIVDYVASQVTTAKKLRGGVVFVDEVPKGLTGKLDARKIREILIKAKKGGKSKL
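Purified P. pyralis luciferase (10nM final) with 10uM D-luciferin and 10uM ATP (Km levels) in 50mM Tris acetate pH 7.5, 10mM Mg acetate, 0.01% Tween-20, 0.05% BSA; qHTS 6-point titration, ~60 µM downward; luminescence read.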
NPC1 promoter act = qHTS Assay for NPC1 Promoter Activators; Huh7 NPC1 promoter luciferase reporter, 24 h; Potency, µM (titrated, usually from 9.22 µM), for the others: at the highest dose activation, usual class: activators; 320,000 compounds, 2.4% hits; note: % of control where 0% means no effect; nearly all actives have a fitted effect of over 60% in size
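Stable NPC1-promoter luciferase Huh7 line; cpd (DMSO) 24 h, 37 °C, 5% CO2; Amplite luciferase reagent 10 min RT; luminescence readout. qHTS format.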
SMN2 splice up = qHTS Assay for Enhancers of SMN2 Splice Variant Expression. HEK293 SMN2-luciferase splicing reporter, luminescence, 30-36 h. Potency, µM (highest dose often 46.1 µM), for inactives: at the highest dose activity change, positive = activation, usual class: activators. 210,000 compounds, 2.8% hits. AID 1458, 2008; note: % of control where 0% means no effect; nearly all actives have a fitted effect of over 55% in size
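HEK293 cells carry an SMN2 minigene-luciferase reporter in which exon 7 inclusion puts luciferase in frame. Cells were seeded at 2000 cells/well, attached for 10-12 hours, then exposed to compounds for 30-36 hours at 37C before ONE-Glo luminescence.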
ELG1 genotoxic = qHTS screen for small molecules that induce genotoxicity in human embryonic kidney (HEK293T) cells expressing luciferase-tagged ELG1. 330,000 compounds, 1.3% hits. HEK293T ELG1-luciferase reporter, luminescence, 16 h. Potency, µM (series often up to 46 µM), without a hit: at the top dose activity change, positive = activation, usual class: activators. AID 504466, 2011; note: % of control where 0% means no effect; nearly all actives have a fitted effect of over 60% in size
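Luminescence read-out: rising ELG1-luciferase signal, reflecting elevated ELG1 protein under genetic stress, flags genotoxic compounds. Cells were treated for 16 hr at 37 °C before ONE-Glo detection.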
p53 reactivator = qHTS assay for re-activators of p53 using a Luc reporter. Potency, µM (top dose mostly 92.2 µM), without a hit: at the highest dose activity change, positive = activation, most hits filed as activators. 320,000 compounds, 0.063% hits. AID 504706, 2011. H1299 p53-A138V BP100-luciferase reporter, luminescence, 24 h; note: % of control where 0% means no effect; nearly all actives have a fitted effect of over 45% in size
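p53-null H1299 cells stably carrying temperature-sensitive p53-A138V and a BP100-luciferase reporter were pinned with compounds (4-point, 1:5 series) and held 24 hrs at 37 deg C. Luminescence was read 10 min after detection reagent.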
Rab9 promoter act = qHTS Assay for Rab9 Promoter Activators. Potency, µM (top dose mostly 9.22 µM), without a hit: at the highest dose activation, negative = inhibition, hits mostly activators. AID 485297, 2010. 320,000 compounds, 2.8% hits. Huh7 Rab9 promoter-luciferase reporter, luminescence, 24 h; note: % of control where 0% means no effect; nearly all actives have a fitted effect of over 60% in size
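Luminescence read-out: Huh7 cells stably expressing Rab9-luciferase, treated 24 h with compound at 37 °C, then lysed with luciferase reagent for 10 min at ambient before reading.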
Numbers without * were called inactive; ? = inconclusive; . = no result shown. This is a sample that favours compounds with a hit; in the whole collection about 7.4% have one here. Calls come from the whole dose curve; as a rule, active = well fitted curve in the direction sought with a large enough effect; inconclusive = small, poorly fitted or top-dose-only effect, or another doubt; inactive = no such curve, though single readings can be large; an effect the other way counts as inactive or inconclusive. Potency is the fitted concentration of half-maximal effect.

SMILES | FLuc modulator | NPC1 promoter act | SMN2 splice up | ELG1 genotoxic | p53 reactivator | Rab9 promoter act
O=C(CCNC(=O)c1ccccc1Cl)Nc1nc(-c2ccc(F)cc2)cs1 | -17% | -1% | . | -2% | 8% | 2%
CCOC(=O)Cc1csc(NC(=O)c2cc(-c3ccncc3)nc3ccccc23)n1 | -4% | -1% | . | -8% | -6% | 1%
Cc1ccc(Oc2cc(NN3CCCCC3)c([N+](=O)[O-])cc2[N+](=O)[O-])c(Cl)c1 | 1% | -1% | . | -3% | . | -2%
CCOc1ccc(CNC(=O)C2Cc3ccccc3N2C(=O)CC)cc1OC (centres undefined) | 2% | . | . | . | . | .
COc1cccc(C(=O)O/N=C(\N)c2ccccn2)c1OC | 0.95µM* | ? | . | 1.8µM* | -8% | 0.71µM*
NNC(=O)c1ccc(COc2ccc3c(c2)CCC3)cc1 | ? | ? | ? | -1% | ? | ?
O=C(NCCc1nc2ccccc2[nH]1)c1ccc(F)cc1 | 11% | -4% | . | -2% | -4% | -1%
Cc1ccc(C(=O)Nc2nc3ccc(S(C)(=O)=O)cc3s2)s1 | 2.4µM* | 1.8µM* | 11µM* | 16µM* | 21% | 1.4µM*
O=C(CCN1C(=O)/C(=C\c2ccccc2)SC1=S)N1CCCCC1 | ? | -21% | . | -7% | ? | -21%
Cc1ccc(SCc2ccc(C(=O)Nc3nccs3)o2)cc1 | 15µM* | ? | . | 8% | ? | ?
O=C(Nc1ccc2c(c1)OCO2)c1ccc2c(c1)OCO2 | 2.1µM* | 0.79µM* | 5µM* | ? | ? | 0.56µM*
CCC1=C2CC[C@H]3C(=O)N(CC)C(=O)[C@H]3[C@H]2[C@@]2(C)C(=NCC(=O)OC)OC(=O)N2C1=O | . | . | 0% | . | . | .
CCCC[C@@H](C=O)NC(=O)[C@H](CC(C)C)NC(=O)OCc1ccccc1 | . | . | -43% | . | . | .
O=C(Nc1cccc(S(=O)(=O)Nc2ccc(Cl)cc2)c1)c1cc2c(s1)CCCC2 | 15µM* | -3% | -68% | -7% | ? | 1%
CCOC(=O)N1CCC2(CC1)OC(=O)C(C)=C2C(=O)NCc1ccc(C)cc1 | -10% | . | . | . | . | .
Cc1nn(-c2ccccc2)c(N2CCCC2)c1/C=C1\N=C(c2ccc(F)cc2)OC1=O | 5% | 0% | -41% | -3% | 2% | -1%
Cc1ccc(C)c(N2CCN(C(=O)c3c4c(nc5ccccc35)C(=O)N(C3CCCCC3)C4)CC2)c1 | -7% | . | . | . | . | .
C=CCn1c(C)cc(C(=O)COC(=O)c2ccc3c(c2)NC(=O)CS3)c1C | 17µM* | 5% | 21% | 0% | ? | 2%
OC(COc1ccccc1)CSc1ncn[nH]1 (centres undefined) | 0% | -3% | 22% | -1% | -4% | 0%
CCCCNC(=O)COC(=O)c1c2c(nc3ccccc13)/C(=C/c1cccs1)CC2 | 7.6µM* | -32% | 11µM* | -12% | ? | -30%
Cc1cc(/C=N/NC(=O)C(=O)NCc2ccccn2)c(C)n1-c1ccccc1 | 2.7µM* | 0% | 21% | ? | 10% | -3%
Cc1cc(N2CCN(C)CC2)nc2ccc(NC(=O)Nc3cccc(Cl)c3)cc12 | 13µM* | . | . | . | . | .
C/C(=N\Nc1nc(N2CCOCC2)nc(N2CCOCC2)n1)c1cccc([N+](=O)[O-])c1 | -7% | -3% | 7% | -7% | 15% | -3%
CCC(Cc1ccccc1)NC(=O)c1ccc2nc(N3CCC(C)CC3)sc2c1 (centres undefined) | 12µM* | . | -11% | . | . | .
C1CCN=C(Nc2nc3c(s2)CCCC3)CC1 | ? | ? | 10µM* | 11% | ? | ?
Cc1ccc(NC(=O)c2ccc(OC(=O)C(C)Oc3ccc(Cl)cc3C)cc2)cc1 (centres undefined) | -27% | 4.5µM* | 8.9µM* | ? | ? | 1.8µM*
CC(C)=CC(=O)NCCc1ccccc1 | 13µM* | . | 13µM* | . | . | .

Assay outcomes as filed in PubChem.
